The values below come from article PMC7819943, “Rice protein-binding microarrays: a tool to detect cis-acting elements near promoter regions in rice”.

In all, about 68,000 sequences were measured (“fluorescence intensity (a.u.)”: median about 9,100, highest 2% from about 16,000 on). Shown is part of a subset that was picked to be rich in the highest values.

Chain of OsWRKY34 (Q0JBA9 entry or part of it): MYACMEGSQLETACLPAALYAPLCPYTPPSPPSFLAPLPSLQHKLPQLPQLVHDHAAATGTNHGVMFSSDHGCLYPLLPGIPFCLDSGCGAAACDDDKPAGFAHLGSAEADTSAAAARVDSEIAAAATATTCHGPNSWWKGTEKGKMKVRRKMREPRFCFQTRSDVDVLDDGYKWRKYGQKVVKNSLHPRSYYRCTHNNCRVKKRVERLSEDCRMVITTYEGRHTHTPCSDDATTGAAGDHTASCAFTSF

This experiment deals with OsWRKY34 (Oryza sativa, UniProt Q0JBA9 1-250). Kind of experiment: protein-binding microarray (RPBM); PBS, 2% BSA, 51.3 ng/ul salmon testes DNA, 50 uM zinc acetate, 200 nM TF, 25 C, 1 h; high values mean tight binding. Particulars: protein: recombinant; tags: N-terminal polyhistidine and DsRed monomer fusion (pET32a); label: CyDye5-dUTP incorporated in the synthesized complementary strand; 3' TTTTT single-stranded linker to array surface; dsDNA, one strand shown. An outline of the steps:
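Transcription factors were made in E. coli BL21-CodonPlus as N-terminal fusions to a polyhistidine tag and DsRed, then purified on Ni–NTA. After primer extension with Cy5-dUTP and blocking with 2% BSA, a custom Agilent array was exposed for 1 h at 25 °C to 200 nM protein in PBS, 2% BSA, salmon testes DNA and 50 µM zinc acetate. Washed arrays were scanned on an Axon 4000B, and the binding signal is per-feature fluorescence intensity in arbitrary units.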
On to “ATATTTCCTGTTTGCTCTGTGTTTTCTTCCACCTTCCATTCGGAGTCACCTAGTGCAG”, for which the binding signal was 9830 fluorescence intensity (a.u.). With “CCCATCATGTGACTTCCATCCTTGTTCCTAGCTGCATGCACGGAGTCACCTAGTGCAG” the figure was 9270 fluorescence intensity (a.u.); with “ACTTAGGAGAGATTGCCTGAGTGCCATCTTTTTTGTATCTCGGAGTCACCTAGTGCAG”, 8960 fluorescence intensity (a.u.); with “CGCCGCCGCCCTCACCCTCGCCGCCGCGCATCCCGCGGTCCGGAGTCACCTAGTGCAG”, 8120 fluorescence intensity (a.u.).

For “AATGTTGTCCTGTCGGCTGCTTCTGCTCCAACGTCAAGTTCGGAGTCACCTAGTGCAG”, the binding signal was 8140 fluorescence intensity (a.u.). The figure for “GACAGCGTGAATTCGAGGGATTTCTTGGCTGGTTTGGTTGCGGAGTCACCTAGTGCAG” is 10100 fluorescence intensity (a.u.); for “GGAGGAGGCTGGTAGGGGAGGCGGGAGTCCGGCGGCGAGGCGGAGTCACCTAGTGCAG” it is 8640 fluorescence intensity (a.u.); for “CTCACTCCTGGCGCCGGTGACCTCTCTGCCACTCCACCGGCGGAGTCACCTAGTGCAG” it is 8550 fluorescence intensity (a.u.). Consider “TGTCAGGTCAAATCGGGGAGGCGGGGTGCGTACCAACGGTCGGAGTCACCTAGTGCAG”, for which the binding signal was 11900 fluorescence intensity (a.u.). For the sequence “CCACACTTGCCCGCTACCCACTCTGATCTATCTCCACTGTCGGAGTCACCTAGTGCAG”, the binding signal was 9630 fluorescence intensity (a.u.). With “TGCTCAACATCCATCTTTCTTTCTTTCTTTTTCTCTTTTTCGGAGTCACCTAGTGCAG” the figure was 11300 fluorescence intensity (a.u.); with “CATTTTCTTGGTTTGGTCTTTTTTATTGTTGGGTGTGTTTCGGAGTCACCTAGTGCAG”, 15500 fluorescence intensity (a.u.); with “TTCATCTCACGTACTGTTCTTTTGCCTCTCGCTAGCTCGTCGGAGTCACCTAGTGCAG”, 9220 fluorescence intensity (a.u.). In the case of “CGCCGTTGACTTTTTTAAATATGTTTGACCGTTCGTCTTACGGAGTCACCTAGTGCAG”, the binding signal was 39400 fluorescence intensity (a.u.). The figure for “GCCTACTCCTACTTGTACATACTTGCTTTTTTTTTTTTTCCGGAGTCACCTAGTGCAG” is 17500 fluorescence intensity (a.u.); for “CTGTGCGGGAGGTGGAGATGGAGATGGTGGGTGGATCGGACGGAGTCACCTAGTGCAG” it is 8630 fluorescence intensity (a.u.); for “CCACTTTTGCAGATTGCAGGGCGCGCAGTACTGCCGACAGCGGAGTCACCTAGTGCAG” it is 18900 fluorescence intensity (a.u.). “TTAGCACATGTTTGACCGTTCGTCTTATTCAAAAACTTTTCGGAGTCACCTAGTGCAG”: the binding signal is 12600 fluorescence intensity (a.u.). Turning to “GTACATGCATTATCCATATCTCTAAATTTAGCAATCACTTCGGAGTCACCTAGTGCAG”, the binding signal was 9480 fluorescence intensity (a.u.). In the case of “ACATATTGGTTGACTTTTTGCCGGGTCCACCGATTGGCACCGGAGTCACCTAGTGCAG”, the binding signal is 17700 fluorescence intensity (a.u.). With “GCCCTTAACGCGATCATGTAACAATGTATCTAAGCCTATACGGAGTCACCTAGTGCAG” the figure was 8200 fluorescence intensity (a.u.); with “GATGGCTACCTAGCTGACACGCAACGCCGGCCTCCGGATCCGGAGTCACCTAGTGCAG”, 10600 fluorescence intensity (a.u.); with “TGCCATCTCCTTCGCCATTGGAGCTCACCACACACTCGCTCGGAGTCACCTAGTGCAG”, 9660 fluorescence intensity (a.u.). The figure for “ACCATTGTCGCATGCTCACATCCCATCTTTTCCAAAGGGACGGAGTCACCTAGTGCAG” is 10300 fluorescence intensity (a.u.); for “ATACCACCTTATATACTTTGCCAAAACCACCTTTTCCAAGCGGAGTCACCTAGTGCAG” it is 9040 fluorescence intensity (a.u.); for “ACACTCTATTAAGAGGATCCGTTTCATTTTTTGTTCCATCCGGAGTCACCTAGTGCAG” it is 8760 fluorescence intensity (a.u.). The figure for “TAAGACGTTTTGACTTTGGTCAAACTGTTTGGTCAAAGTCCGGAGTCACCTAGTGCAG” is 10600 fluorescence intensity (a.u.); for “TATTGTATTGGGTTGGGCCTTTGTGGTTGTCTAATGAAGTCGGAGTCACCTAGTGCAG” it is 22300 fluorescence intensity (a.u.). In the case of “CCTTCTTGTCCTGCTCCCGCGCCGGCTCCGACCGGGTCCTCGGAGTCACCTAGTGCAG”, the binding signal was 8600 fluorescence intensity (a.u.). With “GTCCAGATACTAAGGTGTATGGTATTATCGGAAAACCTGTCGGAGTCACCTAGTGCAG” the figure was 24300 fluorescence intensity (a.u.); with “CTCTCTCTTCTTCTTCGTGTTGTTGTTTCTCTCTCTGTCTCGGAGTCACCTAGTGCAG”, 11700 fluorescence intensity (a.u.); with “TTTGCGGGTGGAGTTTTTTAAGTTTTTGGATTTCCTGTTTCGGAGTCACCTAGTGCAG”, 11700 fluorescence intensity (a.u.). Take “TTTCCGGTTTTTCCAATATTTTTCGATACCGTTTTCATTTCGGAGTCACCTAGTGCAG”: the binding signal was 12800 fluorescence intensity (a.u.). With “GCTCCCTGCTGCCATATCCTATCATCTCCTCTCTTCCTCTCGGAGTCACCTAGTGCAG” the figure was 8540 fluorescence intensity (a.u.). With “CTGCAATCTAGCCATCTGTTATCTATCCATGCATCGATGTCGGAGTCACCTAGTGCAG” the figure was 8120 fluorescence intensity (a.u.).

On to “CGGCAGTGTTCTTTTTTTTTTACACGCGTTTTTTTTTACACGGAGTCACCTAGTGCAG”, for which the binding signal was 10800 fluorescence intensity (a.u.). The figure for “TATATATATATATATATATAGATTTATTGACATCTATATGCGGAGTCACCTAGTGCAG” is 9230 fluorescence intensity (a.u.); for “CGTCGATCTCTATCTCTCTCTCTCGCTTGTTCTTCTTCACCGGAGTCACCTAGTGCAG” it is 15200 fluorescence intensity (a.u.).

“TTGGGAGGGATGGGGCGGTGGTTAGGGGATGAGCGGAGGACGGAGTCACCTAGTGCAG”: the binding signal was 13200 fluorescence intensity (a.u.). With “AATGTGGGAGAAGGGGAGGAGAGAGGGGAGGGGAGGGGACCGGAGTCACCTAGTGCAG” the figure was 16500 fluorescence intensity (a.u.); with “GGGAAACCAGGCTATCCTCTTGGTCACTCTGCACCAATTCCGGAGTCACCTAGTGCAG”, 10500 fluorescence intensity (a.u.); with “ATCTCCGCCGCCGCCGCCTCCTACTCGTCGCCCTCCTCCTCGGAGTCACCTAGTGCAG”, 10300 fluorescence intensity (a.u.). With “CTGCTGCAGTTGAGCTGTACTGTTTTGGTGGGTTGGTTTTCGGAGTCACCTAGTGCAG” the figure was 13900 fluorescence intensity (a.u.); with “ACACTCTGCTGCATCTCTTATCCCTTCATCTCGGTCTTAACGGAGTCACCTAGTGCAG”, 16600 fluorescence intensity (a.u.).
